Sequences and labels used below:
T1: UNK ZnF1-3 (human, UniProt Q9C0B0 31-174)
T1 sequence: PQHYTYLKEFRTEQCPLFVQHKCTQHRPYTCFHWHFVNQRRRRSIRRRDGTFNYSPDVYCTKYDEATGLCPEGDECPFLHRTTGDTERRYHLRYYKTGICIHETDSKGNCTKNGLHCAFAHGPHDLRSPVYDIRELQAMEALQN

B1: chr2:39006174:39006175:+_ENSG00000152147_ENST00000409566|hu_mus|FALSE|FALSE (ssRNA)
RNA: GGGAGUUCUACAGUCCGACGAUCUACUCCUUCUCACAGGCUAUCACUCUCACUUCUUUAUAAACGUAAUCUUCCCAUUCUAAGGGGCUUUUCUUCAUCCAUUCGCUCAUGGUUACCAGUUGCCCAGAUUCUUUCUAGAUGACUCAACAGAGGAUUGAGCAUCA
B2: 8805033_8805153_1671_3pUTR_ENSMUSG00000021147_ENSMUST00000021572|mouse|control|control (ssRNA)
RNA: GGGAGUUCUACAGUCCGACGAUCAACUUGGAGCUAAGGAACAUCAGUGACUUAUUUUUCUUGUAACAGUGCAGGAAUAUUGAUGUUCCACCCAAUAGCUUGCCUAUCGAACCCACAGGUAAAUAGAUUGCAUAUGGGGUGGUCCAACAGAGGAUUGAGCAUCA
B3: chr2:46850943:46850944:+_ENSG00000119878_ENST00000238892|hu_hu|FALSE|FALSE (ssRNA)
RNA: GGGAGUUCUACAGUCCGACGAUCGUAGGCACAGCCCUGGCAGUAAUGAGAACCUGGUUGGUGCACAGAACUUUUACAAAUUCUACAAGUGGAGAACUUAUUCUUUCCAUAUGGAUCAAAUCUUGCUUUUUUUGAAGUCAAAGCCAACAGAGGAUUGAGCAUCA
B4: 72481967_72485090_997_CDS_ENSMUSG00000030516_ENSMUST00000102592|mouse|control|control (ssRNA)
RNA: GGGAGUUCUACAGUCCGACGAUCUGCUGCCAAACUAUCUUGUGAAAUUUCCUUUACAAAUAUAUGGCUGGCCAAUCGAAGACCAUAUUCUUCAUUUUUCCGAGACUUCACCAGUGUGACCUUGGUGGGCUUUGCGGGCUGACUCAACAGAGGAUUGAGCAUCA
B5: chr7:97110809:97110810:-_ENSMUSG00000030619_ENSMUST00000107234|mus_mus|FALSE|FALSE (ssRNA)
RNA: GGGAGUUCUACAGUCCGACGAUCACAAGACUUGGAAAGUAUCAAAUCGCCUAACCAUCGCACACAAUCAACAUAAUUCCUAUGUAUGUCUCUGGUAGAAAAGUCAGGAAAGUGGAUUUUCUGGGAAAUAAAUGGCCUGUUAGUCAACAGAGGAUUGAGCAUCA
B6: chr11:86070927:86070928:-_ENSMUSG00000018068_ENSMUST00000018212|mus_mus|FALSE|FALSE (ssRNA)
RNA: GGGAGUUCUACAGUCCGACGAUCUGGCACCAACAGUGCCGUCGACAGAGCGAGAAUCAGAAUGGGGACACUGCAAAAAAAAAAAAAAAAGUAAAAAGGAAAGGGAAAAAAAAGGGAGAAGCAACCAGGAGAGAGGGGAAAGCACAACAGAGGAUUGAGCAUCA
B7: chrX:71549400:71549401:+_ENSMUSG00000019087_ENSMUST00000019231|mus_hu|mus_mus_mus_hu_False|8_58 (ssRNA)
RNA: GGGAGUUCUACAGUCCGACGAUCGCAGUAGGAAGAGGGAAGCUCUUCAGUCCAGUGCGCUGCAGGGUGGGAAAGCACAACCUAGACCACCGUCCCACCCUCAACCCCCCCACUGGCACAGGGUCACAUCUGGGUCAUCAAAGACAACAGAGGAUUGAGCAUCA
B8: chrX:71549400:71549401:+_ENSMUSG00000019087_ENSMUST00000019231|mus_hu|mus_mus_mus_hu_False|8_88 (ssRNA)
RNA: GGGAGUUCUACAGUCCGACGAUCGCAGUAGGAAGAGGGAAGCUCUUCAUCCACUGUCGCUGCAGGGUGGGAAAGCAACAACACGGACACCGUCCCACCCUCAACCCCCCCACUGGCACAGGGUCACAUCUGGGUCAUCAAAGACAACAGAGGAUUGAGCAUCA
B9: chr3:148802587:148802588:-_ENSG00000071794_ENST00000310053|hu_mus|hu_hu_hu_mus_False|18_58 (ssRNA)
RNA: GGGAGUUCUACAGUCCGACGAUCUCCAACAACUUGUCCUCUCAUAGUUCCAAAUAAAACCAAAUCUUGCUCUUCAUCACUAGUUAGGAAGUCAUCUGGAGGAAUAAUGUCUUGGAAUUCAAAACGUGGCAAGAAAGUUGAGUACAACAGAGGAUUGAGCAUCA
B10: chr16:45711415:45711416:-_ENSMUSG00000022658_ENSMUST00000096057|mus_mus|FALSE|FALSE (ssRNA)
RNA: GGGAGUUCUACAGUCCGACGAUCAUUAGGAUACGUUCUGUGAGUCAAGGAGAGAAACUUUUUGGCAAAUAAAUAAAUAAAUAAUCAAACAAACCAAGACCUUAGGGCACAGGAGGUCAGAGAGGAAAGGGAGUCUUUGCAUAGCAACAGAGGAUUGAGCAUCA
B11: chr4:88365945:88365946:-_ENSMUSG00000070923_ENSMUST00000094993|mus_mus|motif|central (ssRNA)
RNA: GGGAGUUCUACAGUCCGACGAUCACUUGUAUAGCCAUUUACUAAACAAUAUCAAGCCAAACCAAAAAAAAAAAAGGGUCGGAGUUACCUUUUUGUCUAUUAACUGUAGCAAUAAGGAGAAACAAUACAAGGGGAUGAACAAGACAACAGAGGAUUGAGCAUCA
B12: chr18:46664354:46664355:-_ENSMUSG00000033319_ENSMUST00000036226|mus_hu|FALSE|FALSE (ssRNA)
RNA: GGGAGUUCUACAGUCCGACGAUCGGAAAAAACUGUAGUAGAAAUGGUUAGGACAAACAAUAAAGUAGAAACAGGGGGGAAACUUGAGAAGAGAAGAAAGAAGCAAGAAAAAAAGACUUUCAAUUGUAUAAAAUUCACAAACCACAACAGAGGAUUGAGCAUCA
B13: chr10:112362727:112362728:-_ENSMUSG00000074748_ENSMUST00000099276|mus_mus|FALSE|FALSE (ssRNA)
RNA: GGGAGUUCUACAGUCCGACGAUCGAUCCCAGCAUGCGAUAAUGCCAGGUAGUGGCCCCUGGGCAUGCGAUGGUGGGAACUAAUUUACUGAAGAAAAAAGCACAAACCACAGAAAAUGUAAAGAACCCCUUCCCCCUAUACACACAACAGAGGAUUGAGCAUCA
B14: chr7:141438946:141438947:+_ENSG00000106028_ENST00000265304|hu_mus|hu_hu_hu_mus_True|8_98 (ssRNA)
RNA: GGGAGUUCUACAGUCCGACGAUCGACGAAAUACCUGACAGGUCUUCCUUCGAAACAUGGCUUCUGUUUUUCUUACAACCUAAUCUUUAGGCUUUUCCUAAAGGAAAGAAAGAAAAGAGAAAAAUGAGCAGGGGAUCAACUACACAACAGAGGAUUGAGCAUCA
B15: chr4:128986876:128986877:-_ENSMUSG00000057236_ENSMUST00000102598|mus_mus|motif|central (ssRNA)
RNA: GGGAGUUCUACAGUCCGACGAUCGAUGGUGAGACAGGUCAACCAAAAUGGAGAUGGCAUCAAACUAUAGUGGUCAAAGACGGACCCCUAAAAAAGCAACUUUUAUCAAGGAUUAAUUUAAUCUUAAAAACAAACACAAACUAGCAACAGAGGAUUGAGCAUCA

Over roughly 24,000 sequences, “enrichment r” has its median near 0.99; the highest 2% begin near 3.7. The entries come from a sample that favours the highest values as a whole.

This experiment addresses T1, UNK ZnF1-3. The experiment in a line: nsRBNS (natural sequence RNA bind-n-seq); RBNS binding buffer (assumed for nsRBNS): 25 mM Tris pH 7.5, 150 mM KCl, 3 mM MgCl2, 0.01% Triton X-100, 500 ug/ml BSA, 20 U/ml SUPERase-In, 4 C; UNK is unkempt and MSI1 is Musashi-1; names of the RNAs are library labels; protein concentration not given here; high values mean tight binding.
As for B1, the binding signal amounted to 0.786 enrichment R.

B2 gave a binding signal of 0.759 enrichment R.

B3 displayed a binding signal of 0.978 enrichment R.

As to B4, the binding signal amounted to 0.579 enrichment R.

Molecule B5 came in with a binding signal of 1.38 enrichment R.

B6 displayed a binding signal of 8.95 enrichment R.

In the case of B7, the binding signal was 1.31 enrichment R.

For B8, the binding signal came out at 1.14 enrichment R.

B9 registered a binding signal of 1.29 enrichment R.

B10 registered a binding signal of 3.91 enrichment R.

In turn, B11 gave a binding signal of 1.54 enrichment R.

In the case of B12, the binding signal amounted to 5.26 enrichment R.

B13 had a binding signal of 1.77 enrichment R.

With B14, the binding signal is 0.543 enrichment R.

Take B15: the binding signal was found to be 4.74 enrichment R.
